Results on 40 compounds are retold here after PubChem BioAssay (Tox21).

Molecules are shown by their SMILES. Results filed as inconclusive are left out. Values without a mark were called inactive. Active and inactive are the calls of the source. Calls come from the whole dose curve; as a rule, active = well fitted cell-killing curve with a large enough effect in the repeat runs; inconclusive = weak or mixed curves; inactive = flat fitted curve, though single readings scatter.
% is set by controls: 0 for no effect and ±100 for the full control effect; potency is the fitted concentration of half-maximal effect.

This assay in a line: qHTS RealTime-Glo MT Cell Viability Assay in HepG2 cells - 16 hour (AID 1224885). Note: nearly all actives have a fitted effect of over 50% in size. The following applies: RealTime-Glo luminescence; series mostly up to 76.8 µM; activity change, negative = cytotoxic: at the top concentration. An excerpt: U.S. Tox21 Program National Center for Advancing Translational Sciences [NCATS] NIH Chemical Genomics Center [NCGC] U.S. Environmental Protection Agency [EPA] National Institutes of Environmental Health Sciences [NIEHS] National Toxicology Program [NTP] U.S. Food and Drug Administration [FDA] Tox21 Assay Overview: Measure of cell viability is critical in the cell-base assay. Analysis of cell viability is necessary for the characterization of cell responses to cytotoxic drugs and environmental stress. A RealTime-Glo MT Cell Viability Assay to monitor cell viability in real time of continues cell culture during 40 hours of compound treatment was used to screen Tox21 10K library compounds in HepG2 cells. The RealTime-Glo MT Cell Viability Assay is a nonlytic, homogeneous, bioluminescent method to measure cell viability in real time using a simple, plate-based method. The assay involves adding NanoLuc luciferase and a cell-permeant prosubstrate to cells in culture. Viable cells reduce the proprietary prosubstrate to generate a substrate for NanoLuc luciferase. This substrate diffuses from cells into the surrounding culture medium, where it is rapidly used by the NanoLuc Enzyme to produce a luminescent signal. The signal correlates with the number of viable cells, making the assay well suited for cytotoxicity studies.
Tox21 Assay Protocol Summary: The mixture of HepG2 cell suspension and reagents were dispensed at 600cells/6 ul/well in 1536-well tissue culture treated black solid bottom plates using a Multidrop dispenser. After the assay plates were incubated at a 37 C/5% CO2 incubator for 5 hours, 23 nL of compounds dissolved in DMSO, positive and negative controls was transferred to the assay plate by a pintool work station. The plates were incubated at 37 C for 40 hours. The luminescence intensity were measured at 0h, 8h, 16h, 24h, 32h and 40h time points using ViewLux plate reader during compound treatment.
In general terms: qHTS replaces the single test concentration by a dilution series.
Turning to `C/C=C/C(=O)C1=C(C)C=CCC1(C)C`, the “activity change, negative = cytotoxic” value was 2.25%.
As to `CCOc1nc(F)cc2nc(S(=O)(=O)Nc3c(Cl)cccc3C(=O)OC)nn12`, the “activity change, negative = cytotoxic” value was -1.89%.
For the compound `CCC1(C)C(=O)N(Cl)C(=O)N1Cl` (stereo not given), the “activity change, negative = cytotoxic” value was 0.347%.
As for `CSc1nnc(C(C)(C)C)c(=O)[nH]1`, the “activity change, negative = cytotoxic” value was -2.49%.
As for `NCc1cccc(C2CCN(C(=O)c3ccc(C#Cc4ccccc4F)o3)CC2)c1`, the Potency is 49 µM (active).
For the compound `Cc1c(Cl)c(=O)oc2cc(O)ccc12`, the “activity change, negative = cytotoxic” value was -11.8%.
Turning to `Oc1cccc2c(O)cccc12`, the “activity change, negative = cytotoxic” value was -2.31%.
As to `CCOC(=O)C1=NN(c2ccc(Cl)cc2Cl)C(C)(C(=O)OCC)C1` (stereo not given), the “activity change, negative = cytotoxic” value is -5.52%.
Regarding `C[C@H]1O[C@@H](O[C@H]2CC[C@@]3(C)[C@H](CC[C@@H]4[C@@H]3C[C@@H](O)[C@]3(C)[C@@H](C5=CC(=O)OC5)CC[C@]43O)C2)C[C@H](O)[C@@H]1O[C@H]1C[C@H](O)[C@H](O[C@H]2C[C@H](O)[C@H](O[C@@H]3O[C@H](CO)[C@@H](O)[C@H](O)[C@H]3O)[C@@H](C)O2)[C@@H](C)O1`, the “activity change, negative = cytotoxic” value is -15.3% [at 35.3 µM].
Turning to `O=S(=O)(c1ccc(OCc2ccccc2)cc1)c1ccccc1O`, the “activity change, negative = cytotoxic” value is -20.9%.
As for `O[Si](c1ccccc1)(c1ccccc1)c1ccccc1`, the “activity change, negative = cytotoxic” value is -16.9%.
Take `CCCC(C)C=O` (stereo not given): the “activity change, negative = cytotoxic” value was -0.519%.
In the case of `Oc1ccc(Cl)cc1C1CCCC1`, the “activity change, negative = cytotoxic” value was -21%.
For `[Cl][Dy]([Cl])[Cl]`, the “activity change, negative = cytotoxic” value is -24.2%.
As to `N#CCCOCCC#N`, the “activity change, negative = cytotoxic” value was -7.67%.
In the case of `CCCCCN=C(N)N/N=C/c1c[nH]c2ccc(OC)cc12`, the Potency is 7.56 µM (active).
Take `Cn1c(=O)[nH]c2ncn(C)c2c1=O`: the “activity change, negative = cytotoxic” value is -0.452%.
For the compound `O=C(NCc1ncc(C(F)(F)F)cc1Cl)c1c(Cl)cccc1Cl`, the “activity change, negative = cytotoxic” value was -8.7%.
On to `Cc1cc(C)c(O)c(C(C)(C)C)c1`, for which the “activity change, negative = cytotoxic” value was -16.1%.
Same read-out and setting: the result for `CC(C=O)c1ccccc1` (stereo not given) reads -0.21%; that for `CCOC(=O)[C@H](C)O`, 0.611%; that for `CCOC(=O)OC(=O)OCC`, 0.623%.
Turning to `CC(=O)Nc1ccc(N=Nc2cc(C)ccc2O)cc1`, the “activity change, negative = cytotoxic” value was -8.81%.
In the case of `CCCOC(=O)c1ccc(O)cc1`, the “activity change, negative = cytotoxic” value was -8.35%.
Consider `Nc1ccc(F)c([N+](=O)[O-])c1`, for which the “activity change, negative = cytotoxic” value is -7.27%.
In the case of `Brc1cc(Br)cc(Br)c1`, the “activity change, negative = cytotoxic” value is 0.522%.
As to `N#Cc1nc(Cl)c(Cl)c(Cl)c1Cl`, the Potency is 21.9 µM (active).
With `CCn1c2ccccc2c2ccccc21`, the “activity change, negative = cytotoxic” value was -3.15%.
Regarding `O=C(O)CN(CCCN(CC(=O)O)CC(=O)O)CC(=O)O`, the activity change, negative = cytotoxic is -11.5% [at 15.8 µM].
In the case of `CCc1cccc(C)c1N(C(=O)C(=O)O)C(C)COC` (stereo not given), the “activity change, negative = cytotoxic” value is -0.158%.
Turning to `C/C=C/C(=O)OCC(C)C`, the “activity change, negative = cytotoxic” value is 0.865%.
For the compound `C=CC(C)(C)O`, the “activity change, negative = cytotoxic” value was 0.515%.
For `C=CC(=O)OCCOC1C2CCC1C1CC=CC12` (stereo not given), the activity change, negative = cytotoxic is 0.672% [at 15.8 µM].
For `COCCC(=O)OC`, the “activity change, negative = cytotoxic” value was -5.16%.
Same read-out and setting: then `O=c1[nH]cccc1O`, with 0.679%; and `CCCCCCCCc1ccc(Nc2ccc(CCCCCCCC)cc2)cc1`, with -4.84% [at 35.3 µM]; and `COc1cc2ncnc(Nc3cccc(Cl)c3)c2cc1OC`, with -11.4% [at 15.8 µM].
Consider `CC(Cc1ccc(O)c(O)c1)C(C)Cc1ccc(O)c(O)c1` (stereo not given), for which the Potency was 43.6 µM (active).
For `CC1=CC[C@@H](C(C)(C)O)CC1`, the “activity change, negative = cytotoxic” value is -2.64%.
Take `CCc1cccc(C)c1N(C(=O)CS(=O)(=O)O)C(C)COC` (stereo not given): the “activity change, negative = cytotoxic” value was -5.33%.
